# PubChem BioAssay (NCATS)
# Results filed as inconclusive are left out. Entries that show only a call come without a potency. Unmarked numbers belong to inactive results. Activity calls are given as the source filed them. Calls follow the shape of the dose curve; as a rule, active = well fitted curve in the direction sought with a large enough effect; inconclusive = small, poorly fitted or top-dose-only effect, or another doubt; inactive = no such curve, though single readings can be large; an effect the other way counts as inactive or inconclusive.
# What was measured:
# [1] = qHTS Screen of the MIPE 4.0 Collection Against Ewings Sarcoma (TC71) (AID 1259253); also: nearly all actives have a fitted effect of over 40% in size; also: potency is read from the fitted curve at half-maximal effect
# Method in brief: (§1)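 Here, cells in 5% FBS RPMI were exposed for two days (48 h) to compound dilutions added four hours after plating. ATP-based CellTiter-Glo luminescence measured viability, normalized to vehicle and no-cell blanks.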
# [2] = qHTS Screen of the MIPE 4.0 Collection Against Ewings Sarcoma (EW8) (AID 1259255); also: nearly all actives have a fitted effect of over 35% in size; also: potency is read from the fitted curve at half-maximal effect
# Method in brief: as §1
# [3] = P-glycoprotein substrates identified in KB-8-5-11 adenocarcinoma cell line, qHTS therapeutic library screen (AID 1346987); also: nearly all actives have a fitted effect of over 65% in size; also: potency is read from the fitted curve at half-maximal effect; as to activity change, negative = cytotoxicity: series mostly up to about 44 µM
# Method in brief: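 Compounds are pinned in dose-response onto KB-8-5-11 cells (500 cells/well, colchicine-free medium) and left 72 h at 37 degree C. CellTiter-Glo luminescence then yields AC50 values.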
# [4] = NS1 protein of Zika virus - qHTS assay to identify small molecule inhibitors in human HEK 293 cells (AID 1347053); also: nearly all actives have a fitted effect of over 55% in size; also: potency is read from the fitted curve at half-maximal effect
# Method in brief: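 Read-out is a two-antibody TR-FRET for ZIKV NS1, normalized between uninfected cells and infected cells. Compound added 1 h before MR766 infection at MOI 0.5; human HEK 293 cells incubated 24 h, 37 C.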
# [5] = qHTS Screen of the MIPE 4.0 Collection Against Ewings Sarcoma (TC32) (AID 1259256); also: nearly all actives have a fitted effect of over 45% in size; also: potency is read from the fitted curve at half-maximal effect
# Method in brief: as §1
# [6] = P-glycoprotein substrates identified in KB-3-1 adenocarcinoma cell line, qHTS therapeutic library screen (AID 1346986); also: nearly all actives have a fitted effect of over 60% in size
# Method in brief: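 72 h cell-killing screen, 500 cells/well, CellTiter-Glo luminescence. Paired lines KB-3-1/KB-8-5-11; P-gp dependence checked by tariquidar co-treatment and HEK-293 MDR-19 versus empty-vector cells.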
# [7] = Identifying Small Molecule Inhibitors of Pancreatic Cancer Stem Cells (SN12C, Adherent) (AID 1259358);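 also: cell survival measured after 48 h of compound exposure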
# Method in brief: (§2)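 Luminescent ATP readout (CellTiter-Glo) quantifies surviving cells after a 48 h drug incubation. Normalization uses DMSO wells as no inhibition and media-only wells as full inhibition; bortezomib served as positive control.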
# [8] = Identifying Small Molecule Inhibitors of Pancreatic Cancer Stem Cells (A278, Adherent) (AID 1259361); also: nearly all actives have a fitted effect of over 35% in size
# Method in brief: as §2
# [9] = Identifying Small Molecule Inhibitors of Pancreatic Cancer Stem Cells (Panc1, Adherent) (AID 1259362); settings: Potency: viability;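 also: compound exposure lasted 48 h before the viability read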
# Method in brief: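 Cytotoxicity read by CellTiter-Glo luminescence after 48 h compound exposure at 37C; percent activity scaled between DMSO-treated cells and cell-free wells. Spheroid formats used cells pre-formed 14 days in stem cell media on hydrogel.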
smiles,measurement,setting,value
CN(C)CCOc1ccc(C(=C(CCCl)c2ccccc2)c2ccccc2)cc1,Potency,[1],3.72 µM (active)
same,Potency,[2],inactive
same,Potency,[3],inactive
same,Potency,[4],inactive
CC(C)C[C@@H](N)[C@H](O)C(=O)N[C@H](C(=O)N[C@H](C(=O)N[C@@H](CC(=O)O)C(=O)O)C(C)C)C(C)C,Potency,[1],18.7 µM (active)
same,Potency,[2],inactive
same,Potency,[3],inactive
same,Potency,[4],inactive
CCOC(=O)[C@H]1O[C@H]1C(=O)N[C@@H](CC(C)C)C(=O)NCCC(C)C,Potency,[1],2.96 µM (active)
same,Potency,[5],18.7 µM (active)
same,Potency,[3],inactive
same,Potency,[4],inactive
CCCCN(CCCC)CC(O)c1cc(Cl)cc2c1-c1ccc(Cl)cc1C2=Cc1ccc(Cl)cc1 (stereo not given),Potency,[2],inactive
same,Potency,[3],inactive
same,Potency,[4],inactive
Cc1ccc(S(=O)(=O)OCC(=O)Nc2ccc(C(=O)O)c(O)c2)cc1,Potency,[5],11.8 µM (active)
same,Potency,[6],inactive
same,Potency,[3],inactive
same,Potency,[4],inactive
COc1nc(C)cnc1NS(=O)(=O)c1cccnc1-c1ccc(-c2nnco2)cc1,Potency,[2],inactive
same,Potency,[5],inactive
same,Potency,[7],inactive
same,IC50 (viability decrease),[8],inactive
same,Potency,[9],inactive
same,Potency,[6],inactive
same,Potency,[3],inactive
same,Potency,[4],inactive
CCCCCOC(=O)Nc1nc(=O)n([C@@H]2O[C@H](C)[C@@H](O)C2O)cc1F (stereo not given in full),Potency,[2],inactive
same,Potency,[5],20.9 µM (active)
same,Potency,[3],inactive
same,Potency,[4],inactive
CNc1nc(-c2ccc3c(N)n[nH]c3c2)cc(N2C[C@@H](C(=O)NC3CCCCC3)CC[C@@H]2C)n1,Potency,[1],20.9 µM (active)
same,Potency,[5],6.62 µM (active)
Cc1ccccc1-n1c(Cn2nc(-c3cccc(O)c3)c3c(N)ncnc32)nc2cccc(C)c2c1=O,Potency,[1],9.35 µM (active)
same,Potency,[2],16.6 µM (active)
same,Potency,[3],inactive
same,Potency,[4],inactive
O=C(O)C1=NC(C(=O)O)CC(C=CN2c3cc(O)c(OC4OC(CO)C(O)C(O)C4O)cc3CC2C(=O)O)=C1 (stereo not given),Potency,[1],inactive
same,Potency,[2],inactive
same,Potency,[3],inactive
same,Potency,[4],inactive
CCc1cccc(CC)c1NC(=O)N1Cc2[nH]nc(NC(=O)c3ccc(N4CCN(C)CC4)cc3)c2C1,Potency,[1],4.18 µM (active)
same,Potency,[5],0.526 µM (active)
same,Potency,[3],inactive
same,Potency,[4],inactive
COc1c(C)c2c(c(O)c1CC=C(C)CCC(=O)O)C(=O)OC2,Potency,[1],2.35 µM (active)
same,Potency,[2],1.48 µM (active)
same,Potency,[3],6.62 µM (active)
same,Potency,[4],0.526 µM (active)
O=C(Nc1ccccc1)Nc1ccc(-c2ccc(C(=O)[C@H]3CCC[C@H]3C(=O)O)cc2)cc1,Potency,[5],18.7 µM (active)
same,Potency,[3],inactive
same,Potency,[4],inactive
CCC(=O)OCC(=O)[C@@]1(OC(=O)CC)[C@@H](C)C[C@@H]2[C@H]3CCC4=CC(=O)C=C[C@]4(C)[C@@]3(F)[C@@H](O)C[C@@]21C,Potency,[5],inactive
same,Potency,[6],inactive
N#CC(=C1Nc2ccccc2S1)c1ccnc(OCc2ccc(CN3CCOCC3)cc2)n1,Potency,[2],5.26 µM (active)
same,Potency,[5],7.43 µM (active)
same,Potency,[3],inactive
Nc1[nH]nc2nnc(-c3c(-c4ccccc4)nn4ccccc34)cc12,Potency,[1],8.33 µM (active)
same,Potency,[5],11.8 µM (active)
same,Potency,[6],inactive
same,Potency,[3],inactive
same,Potency,[4],inactive
C[C@@H](N)c1ccc(C(=O)Nc2ccnc3[nH]ccc23)cc1,Potency,[1],16.6 µM (active)
same,Potency,[3],inactive
same,Potency,[4],inactive
CCc1cc(-c2n[nH]c(C)c2-c2ccc3c(c2)OCCO3)c(O)cc1O,Potency,[1],8.33 µM (active)
same,Potency,[5],4.18 µM (active)
same,Potency,[3],9.35 µM (active)
same,Potency,[4],inactive
CO[C@H]1C=CO[C@@]2(C)Oc3c(C)c(O)c4c(O)c(c(C=NN5CCN(C)CC5)c(O)c4c3C2=O)NC(=O)C(C)=CC=C[C@H](C)[C@H](O)[C@@H](C)[C@@H](O)[C@@H](C)[C@H](OC(C)=O)[C@H]1C,"activity change, negative = cytotoxicity",[3],0.164% [at 9.29 µM]
CC(C)(OCc1nn(Cc2ccccc2)c2ccccc12)C(=O)O,Potency,[1],7.43 µM (active)
same,Potency,[2],inactive
same,Potency,[3],inactive
Nc1nc(Cl)nc2c1ncn2[C@@H]1O[C@H](CO)[C@@H](O)[C@H]1F,Potency,[2],inactive
same,Potency,[5],inactive
c1cc(OCCN2CCCCC2)cc(-c2n[nH]c3ccc(-c4ncn[nH]4)cc23)c1,Potency,[1],23.5 µM (active)
same,Potency,[3],inactive
same,Potency,[4],inactive
Cc1cc(CS(=O)(=O)c2ccccc2)cc(OCc2ccc(CN3CCC[C@H]3CO)cc2)c1,Potency,[1],20.9 µM (active)
same,Potency,[5],20.9 µM (active)
same,Potency,[3],4.18 µM (active)
same,Potency,[4],inactive
COc1cc(Nc2nc3ccccc3nc2NS(=O)(=O)c2ccc(NC(=O)c3ccc(C)c(OC)c3)cc2)cc(OC)c1,Potency,[1],20.9 µM (active)
same,Potency,[5],18.7 µM (active)
same,Potency,[6],inactive
same,Potency,[3],inactive
Cc1ccc(NC(=O)Nc2cc(C(F)(F)F)ccc2F)cc1Nc1ccc2c(c1)NC(=O)C2=Cc1ccc[nH]1,Potency,[1],26.4 µM (active)
same,Potency,[5],26.4 µM (active)
same,Potency,[3],10.5 µM (active)
same,Potency,[4],inactive
